Bioassay records deposited in PubChem BioAssay by several laboratories.
A selection: hits, their analogues and other compounds. The true share with any hit is near 2.3%.
MCL1-BIM inh = inhibitors of human MCL1 binding to BIM-BH3 peptide. Q07820. GST-MCL1 / FITC-Bim-BH3 fluorescence polarization. inhibition, % at 10.9 µM. actives 0.68% (n = 320,000). AID 2057;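 active = inhibition above the mean inhibition of all tested compounds plus 3 SD, set per campaign, cut at about 40% in these data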;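 also: 0% = DMSO wells and 100% = unlabeled Bim-BH3 peptide control; higher means more loss of mP so more displacement of Bim peptide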
BCLXL inh = Bcl-xL (human) inhibition; Q07817; GST-Bcl-xL / FITC-Bim BH3 peptide fluorescence polarization; inhibition, % at 10.9 µM; actives 0.7% (n = 320,000); AID 2129;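 active = inhibition above the mean of all tested compounds plus 3 SD, cutoff set per campaign, cut at about 30% in these data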;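 also: 0% = DMSO wells and 100% = unlabeled Bim-BH3 peptide competitor; inhibitors lower millipolarization by displacing the labeled peptide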
Mcl1 Bid PPI = disrupts binding of human Mcl-1 to Bid peptide | Q07820 | TR-FRET Mcl-1/Bid-Dy647 peptide binding, 1536-well | inhibition, % at 21.7 µM | actives 0.97% (n = 220,000) | AID 1021;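 active = compounds that cut the binding signal by more than half at the single screening dose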;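 also: His-tagged Mcl-1 with europium anti-His antibody binding Bid BH3 peptide; 0% = Mcl-1 plus peptide wells and 100% = peptide-only wells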
Mcl1 Noxa PPI = disrupts binding of human Mcl-1 to Noxa peptide; actives 1.5% (n = 220,000); TR-FRET Mcl-1/Noxa peptide binding, 2 h; Q07820; inhibition, % at 21.7 µM;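 active = compounds that cut the protein-peptide binding signal by more than 50% relative to plate controls in a single-dose test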;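 also: His-tagged Mcl-1 with rhodamine Noxa BH3 peptide and terbium anti-His antibody; 0% = Mcl-1 plus Noxa peptide wells and 100% = peptide-only wells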
GLD-1 TGE inh = GLD-1-TGE RNA interaction inhibition (C. elegans). purified GLD-1 + fluorescein TGE RNA, fluorescence polarization. actives 0.44% (n = 320,000). inhibition, % at 5.96 µM. AID 2280. Q17339;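 active = percent inhibition above a per-plate cutoff, the plate mean of test compounds plus 3 SD, cut at about 30% in these data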;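 also: 0% = DMSO wells with GLD-1 and probe and 100% = wells lacking GLD-1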
Target sequence (Q17339 whole entry, looked up): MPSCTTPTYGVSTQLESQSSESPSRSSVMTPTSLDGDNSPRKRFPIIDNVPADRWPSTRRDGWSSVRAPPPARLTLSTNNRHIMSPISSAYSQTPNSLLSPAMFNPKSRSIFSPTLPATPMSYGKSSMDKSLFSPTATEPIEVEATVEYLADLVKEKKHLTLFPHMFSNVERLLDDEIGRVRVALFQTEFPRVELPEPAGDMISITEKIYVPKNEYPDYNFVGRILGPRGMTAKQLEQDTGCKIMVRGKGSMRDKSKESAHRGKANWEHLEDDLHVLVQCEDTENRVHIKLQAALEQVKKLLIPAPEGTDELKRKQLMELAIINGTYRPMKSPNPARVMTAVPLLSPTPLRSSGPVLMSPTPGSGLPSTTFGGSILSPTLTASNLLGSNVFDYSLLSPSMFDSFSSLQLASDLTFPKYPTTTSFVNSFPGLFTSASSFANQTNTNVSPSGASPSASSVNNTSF
Bim-Mcl-1 = inhibitors of Bim-Mcl-1 interaction, human | inhibition, % at 10 µM | AID 1009 | actives 0.1% (n = 190,000) | Bead-based flow cytometry, Bim peptide-Mcl-1 binding | Q07820; in the data active = inhibition above about 40%;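 also: 0% = no compound tracer wells and 100% = peptide blocker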
Active calls of the source: *; · = no result given.

SMILES | MCL1-BIM inh | BCLXL inh | Mcl1 Bid PPI | Mcl1 Noxa PPI | GLD-1 TGE inh | Bim-Mcl-1
COc1ccc(CNC(=O)Cn2ncn3c(cc4ccccc43)c2=O)cc1 | 4 | -2 | -5 | 3 | 1 | ·
CC(C)SCC(=O)Nc1ncc2c(n1)-c1ccccc1CC2 | 35 | 35* | -41 | 39 | 7 | -4
CN(C)c1ccc(-c2nnc(-c3ccc(S(=O)(=O)C(F)F)cc3)o2)cc1 | 12 | 16 | 73* | 27 | 3 | 1
C[N+](C)(C)c1ccc(/C=N/Nc2nc(Cl)c(C#N)c(Cl)c2Cl)cc1 | -9 | -2 | 91* | 37 | -19 | -4
Cc1ccccc1-c1cc(C(=O)Nc2sc(C)c(C)c2C(N)=O)c2ccccc2n1 | 9 | 8 | 3 | 30 | 1 | -5
Cc1ccc(C(O)Cn2nc(C)cc2C)cc1 (centres undefined) | -1 | 6 | · | · | 3 | ·
Cc1ccc(CNC(=O)CC(C)S(=O)(=O)c2ccc3c(c2)NC(=O)CO3)cc1 (centres undefined) | -5 | 0 | · | · | 0 | ·
COc1cc(OC)c(C(=O)Nc2ccc(S(=O)(=O)N3CCCCC3)cc2)cc1OC | -18 | -10 | · | · | -3 | ·
O=C1NC(=Nc2ccc3ccccc3c2)S/C1=C/c1ccco1 | 13 | 7 | -66 | 64* | -3 | 2
CC(C)OC(=O)Cn1cnc2ccc(Br)cc2c1=O | -6 | 4 | 0 | 107* | 4 | -3
Cc1[nH]c2ccccc2c1/C=N\NC(=O)CNc1ccc2c(c1)OCO2 | -3 | 7 | -16 | 56* | 6 | 1
Cc1c(-n2c(O)c(C3=c4ccccc4=NC3=O)sc2=S)c(=O)n(-c2ccccc2)n1C | 16 | 14 | 32 | 53* | 2 | -1
CCC/C=C(\CCC)C(NC(=O)CCc1ccccc1)c1ccc(C(F)(F)F)cc1 (centres undefined) | 4 | 0 | · | · | 5 | ·
O=C(COc1ccccc1)Nc1sc2c(c1C(=O)NCc1cccnc1)CCCC2 | -9 | -1 | 59* | -25 | 5 | 0
O=[N+]([O-])c1cc(Br)cc(C=Nc2ccc3c(c2)OCO3)c1O | 16 | 16 | 0 | 55* | -3 | ·
Cc1nn(-c2ccc(F)cc2)c(Cl)c1C(=O)N(C)CC(=O)Nc1cccc(F)c1 | 1 | 3 | · | · | 3 | ·
CC(C)(C)c1ccc(C(=O)NNC(=O)CCC(=O)Nc2ccccc2)cc1 | -6 | -3 | · | · | 3 | ·
COc1ccc(-c2nc3ccc(C(=O)NCC(OC)OC)cc3nc2-c2ccc(OC)c(OC)c2)cc1OC | 0 | 3 | · | · | 1 | ·
O=C(CCC(=O)NCc1ccccc1)NCc1ccccc1 | 10 | 3 | · | · | 3 | ·
CN(c1ccccc1)S(=O)(=O)c1ccc(Cl)nc1 | 0 | 6 | -12 | -10 | -6 | 0
Cc1cc(-n2c(C)cc(C(=O)COc3ccc(F)c(F)c3)c2C)no1 | -2 | -1 | · | · | -1 | ·
Nc1c(C(=O)Nc2ccc(F)cc2)sc2nc(-c3ccco3)ccc12 | -9 | 8 | 91* | 98* | -3 | 11
Cc1nc2ncnn2c(C)c1CCC(=O)Nc1ccc(S(=O)(=O)N2CCCCCC2)cc1 | 0 | 8 | 52* | 21 | 4 | -5
CN(C)c1ccnc2sc(C(N)=O)c(N)c12 | 11 | 4 | 97* | -2 | 2 | 0
CC(=O)Nc1ccc(C(=O)Nc2nc(-c3ccccn3)cs2)cc1 | 1 | -1 | -30 | 70* | 0 | -2
SMILES | MCL1-BIM inh | BCLXL inh | Mcl1 Bid PPI | Mcl1 Noxa PPI | GLD-1 TGE inh | Bim-Mcl-1
Cc1cccc(C(=O)O[C@@H]2[C@H](Cc3ccccc3)NS(=O)(=O)[C@H]3C[C@@H]4C=C[C@]23O4)c1 | 3 | 5 | · | · | 1 | ·
CCCn1c(C(C)Nc2nc(-c3cc(Cl)c(N)c(Cl)c3)cs2)nc2cc(Cl)c(N3CCCCC3)cc21 (centres undefined) | 3 | -1 | · | · | -1 | ·
Fc1cccc(NC(=S)NNc2c3ccccc3nc3ccccc23)c1 | · | · | -19 | 80* | · | 1
O=C1/C(=C\c2ccc(O)cc2)SC(=S)N1Cc1ccccc1 | -28 | -21 | · | · | -42 | ·
Nc1ccc(N2CCN(c3ccc(F)cc3)CC2)cc1 | 13 | 13 | -30 | 61* | -10 | 1
CCc1ccccc1NC(=O)CSc1ccsc1[N+](=O)[O-] | 34 | 7 | -57 | 54* | 4 | -3
COC(=O)C1=C(C)N(CCCC(=O)O)C(=O)NC1c1cccc(Cl)c1Cl (centres undefined) | 9 | 4 | · | · | 5 | ·
